Measured values from PubChem BioAssay (NCI).
This is part of a sample that, as a whole, favours compounds with a hit. Of some 79,000 tested, about 15% had one in any assay. Active and inactive are the calls of the source. No stated cut-off is given here; in the data, active means growth inhibition above about 70%; inactive means the rest.

What was measured:
[1] = NCI Yeast Anticancer Drug Screen. Data for the rad50 strain (AID 155);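 further: 0% = growth of vehicle-only cultures of the same strain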; settings: S. cerevisiae rad50 strain growth inhibition; at 50.0 µM; hits give high values
Summary of the method: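 Relative growth inhibition (compound vs vehicle) was measured in yeast with a defined repair-gene alteration.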

[2] = NCI Yeast Anticancer Drug Screen. Data for the mec2-1 strain (AID 157); settings: S. cerevisiae mec2-1 strain, at 50.0 µM, hits give high values
Summary of the method: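 Vehicle-treated cultures served as reference for growth inhibition of compound-exposed mec2-1 yeast.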

[3] = NCI Yeast Anticancer Drug Screen. Data for the sgs1 mgt1 strain (AID 161);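 further: 0% = growth of cultures given vehicle only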; settings: S. cerevisiae sgs1 mgt1 strain, at 50.0 µM, hits give high values
Summary of the method: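 Inhibition of yeast growth, normalised to vehicle-treated controls, is reported for a strain bearing genetic alterations in DNA damage repair.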

[4] = NCI Yeast Anticancer Drug Screen. Data for the cln2 rad14 strain (AID 165);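 further: 0% = growth equal to vehicle treated cultures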; settings: S. cerevisiae cln2 rad14 strain, at 50.0 µM, hits give high values
Summary of the method: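 Each compound was tested on cln2 rad14 yeast. Inhibition of growth was calculated against vehicle-exposed controls.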

[5] = NCI Yeast Anticancer Drug Screen. Data for the bub3 strain (AID 167); settings: S. cerevisiae bub3 mutant strain, at 50.0 µM, hits give high values
Summary of the method: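 Screening used yeast with an engineered genetic alteration affecting cell cycle control. Compound-exposed cultures were compared with vehicle cultures, and reduced growth was taken as inhibition.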

[6] = NCI Yeast Anticancer Drug Screen. Data for the mlh1 rad18 strain (AID 175); settings: S. cerevisiae mlh1 rad18 strain growth inhibition; at 50.0 µM; hits give high values
Summary of the method: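 Vehicle-treated cultures served as the reference for growth inhibition in a yeast strain carrying DNA damage repair alterations exposed to each compound.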

Measured: growth inhibition

C[C@@H]1CN[C@@H](C)CN1
inactive: [1] -35.2% | [2] -30.3% | [3] -17.4% | [4] -8.25% | [5] -0.6% | [6] 3.8%

CCOC(=O)/C(C#N)=C\Nc1ccc(C)cc1
inactive: [1] -0.85% | [2] -26.6% | [3] -7.95% | [4] -2.55% | [5] -12.1% | [6] -8.75%

O=[N+]([O-])c1cc(Br)ccc1P(=O)(O)O
inactive: [1] 9.25% | [2] 8.8% | [3] -1.25% | [4] 7.85% | [5] 16.9% | [6] -4.95%

C=C1CC2C(=O)N(c3ccccc3)C(=O)C2CC1n1[nH]c(=O)n(Cc2ccccc2)c1=O (configuration not stated)
inactive: [1] 3.8% | [2] 3.1% | [3] 9.65% | [4] -29.8% | [5] 15.7% | [6] -5.7%

O=C(O)C(Cc1ccccc1)NC(c1ccc(Cl)cc1)P(=O)(O)O (configuration not stated)
inactive: [1] 14.3% | [2] 7.95% | [3] -2.3% | [4] 12.8% | [5] -4.8% | [6] 20.8%

C1CCN(c2nn[nH]n2)CC1
inactive: [1] 4.05% | [2] -2% | [3] 3.75% | [4] -10.3% | [5] 12.4% | [6] 0.4%

Cc1cccc(N=Cc2ccc(N(CCC#N)S(=O)(=O)c3ccccc3)cc2C)c1
inactive: [1] -34.5% | [2] -16.6% | [3] -54.9% | [4] -8.35% | [5] -10.9% | [6] -9.2%

NC(=O)c1ncnc2nc[nH]c12
inactive: [1] -14.2% | [2] -42.5% | [3] -9% | [4] -29.1% | [5] -20.4% | [6] -10.6%

CC(=O)Nc1ccc(S(=O)(=O)NNc2nc(N3CCCC3)nc(N3CCCC3)n2)cc1
inactive: [1] 1.7% | [2] -8.1% | [3] -14.4% | [4] 1.8% | [5] -1.25% | [6] 2.15%

CC1CC[P+](c2ccccc2)(c2ccccc2)CC1
inactive: [1] 22.9% | [2] 17.4% | [3] 30.3% | [4] 4.5% | [5] 22.1% | [6] 32.5%

O=NN(Cc1ccccc1)NC(=O)c1ccccc1
inactive: [1] 6.2% | [2] 28.1% | [3] 8.9% | [4] -8.4% | [5] 20.9% | [6] 11.2%

CC(=O)Oc1cc(C)c(OC(C)=O)cc1C
inactive: [1] -11.3% | [2] -14.3% | [3] 3.1% | [4] -1.85% | [5] 16.9% | [6] 14.3%

CCCCCCC(/C=N/Nc1ccccn1)=C\c1ccccc1
inactive: [1] -5.05% | [2] -0.95% | [3] 2.55% | [4] -7.6% | [5] -4.1% | [6] -21.9%

COc1ccc(-c2cc(=O)c3cc(C)c(C)c(C(=O)O)c3o2)cc1
inactive: [1] -10.5% | [2] -2.95% | [3] -5.4% | [4] 10.8% | [5] -8.7% | [6] 0.75%

O=C(O)CCCCC(=O)c1cc(O)ccc1O
inactive: [1] 15.3% | [2] 10.1% | [3] 2.55% | [4] -53.3% | [5] -15.3% | [6] -3.45%

NC(Cc1ccccc1F)C(=O)O (configuration not stated)
inactive: [1] 5.95% | [2] -18.6% | [3] 5.4% | [4] 13.6% | [5] 4.9% | [6] 11.2%

O=C(Nc1ccc(Cl)cc1)c1ccc(Cl)c(Cl)c1
inactive: [1] -1.6% | [2] 14.8% | [3] 7.1% | [4] -8.6% | [5] 11.8% | [6] -9.6%

O=C(Nc1ccccc1)Nc1ccccc1C(=O)O
inactive: [1] -5.8% | [2] -22% | [3] -16.4% | [4] -54.6% | [5] -16.2% | [6] -31.3%

CCOC(=O)C1CC1C#N (configuration not stated)
inactive: [1] 3.4% | [2] -11.9% | [3] 9% | [4] 13.9% | [5] 9.95% | [6] 7.75%

COC(=O)c1nc2c3c(cccc3c1C(=O)OC)Nc1ccccc1-2
inactive: [1] -3.2% | [2] 9.65% | [3] 0.35% | [4] 28.5% | [5] 19.4% | [6] -39.4%

Cn1/c(=N\N=C2\C=C3CCCCC3(C)CC2)sc2ccccc21 (configuration not stated)
inactive: [1] 12.7% | [2] 12.2% | [3] 22.9% | [4] 33.2% | [5] -8.8% | [6] 47.1%

Oc1ccc(Cl)cc1Cc1cc(Cl)cc(Cc2cc(Cl)cc(Cc3cc(Cl)cc(Cc4cc(Cl)ccc4O)c3O)c2O)c1O
inactive: [1] -31.2% | [2] 0.5% | [3] -5.4% | [4] -16.6% | [5] -26% | [6] -27.1%

O=C1OCc2c1cc1cc3c(cc1c2-c1ccc2c(c1)OCO2)OCO3
inactive: [1] 2.1% | [2] -36.1% | [3] 3.4% | [4] 4.8% | [5] -19.2% | [6] 3.85%

CC(C)=CCC(OC(=O)C=C(C)C)c1cc(O)c2c(O)ccc(O)c2c1O.[Mn] (configuration not stated)
active: [6] 87.3%
inactive: [1] 36.1% | [2] 47.2% | [3] 25.4% | [4] 54.1% | [5] 46%

CC(C)Cn1cnc2c(Sc3c([N+](=O)[O-])ncn3C)nc(N)nc21
inactive: [1] 7.95% | [2] -14.1% | [3] -13.2% | [4] -1.4% | [5] 2.1% | [6] 7.15%

CC1(c2ccccc2)CC(c2cccc([N+](=O)[O-])c2)=NO1 (configuration not stated)
inactive: [1] 27.4% | [2] 15.9% | [3] 36.9% | [4] 34.9% | [5] 28.6% | [6] 23.4%

COc1cc2c(cc1O)[C@@H]1Cc3c(cc(OC)c(OC)c3Oc3cc4c(cc3OC)CCN(C)[C@@H]4Cc3ccc(O)cc3)[C@H](C2)N1C
inactive: [1] 14.9% | [2] 8.75% | [3] 0.15% | [4] 12.1% | [5] -10.4% | [6] -56%

CCCCCCOCC(=O)O
inactive: [1] -6.75% | [2] -11.2% | [3] -7.25% | [4] -19.8% | [5] -10.4% | [6] -13.7%

C/C(=N\S(=O)(=O)c1ccc([N+](=O)[O-])cc1)OCC(C)C
inactive: [1] 11.2% | [2] -8.4% | [3] 14.7% | [4] -47.9% | [5] 10.7% | [6] 2.25%

c1ccc2c(c1)cc1ccc3cc4ccccc4c4nnc2c1c34
inactive: [1] -23.1% | [2] -7.3% | [3] -10.2% | [4] -16.8% | [5] -11.9% | [6] -14.6%

CC(=O)OCC1OC=CC(OC(C)=O)C1OC(C)=O (configuration not stated)
inactive: [1] -23.1% | [2] -18.8% | [3] -8.55% | [4] -5.85% | [5] -25.8% | [6] -7.5%

N#CCCP(=O)(O)CO
inactive: [1] -6.5% | [2] -13.3% | [3] 1.1% | [4] 0.1% | [5] 3.9% | [6] -26.7%

O=C1OCc2nc3c(c(-c4ccccc4C(F)(F)F)c21)C(=O)OC3
inactive: [1] -40.1% | [2] -66.6% | [3] -59.3% | [4] -0.85% | [5] -35.4% | [6] -39%

O=C1C(Cl)=C(NC(CO)(CO)CO)C(=O)c2ccccc21
inactive: [1] 4.7% | [2] 16.6% | [3] -6.05% | [4] 1.6% | [5] 8.45% | [6] 8.15%

OC(C(c1ccccc1)N1CCCCC1)C(O)(c1ccccc1)c1ccccc1 (configuration not stated)
inactive: [1] 12.2% | [2] -3.15% | [3] 22.6% | [4] 24.9% | [5] 6.2% | [6] -0.5%

CCCCC(CC)COC(=O)Cc1ccccc1 (configuration not stated)
inactive: [1] 17.3% | [2] 17.1% | [3] 15.8% | [4] -5.85% | [5] 40.1% | [6] 34.7%

c1ccc2c(-c3nn[nH]n3)nccc2c1
inactive: [1] 11.6% | [2] -16.2% | [3] -6.5% | [4] -16.9% | [5] -19.9% | [6] -10.9%

COc1cc(/C=C/C=C2\CC/C(=C\C=C\c3ccc(O)c(OC)c3)C2=O)ccc1O
inactive: [1] 10.2% | [2] 18.4% | [3] 31.4% | [4] 37.7% | [5] 29.5% | [6] -9.1%

CC1=C(C#N)C(C)(C)c2ccccc21
inactive: [1] 19.9% | [2] -10.9% | [3] 1.9% | [4] -25.9% | [5] 10% | [6] -13.2%

CC(=O)Oc1ccc2ccccc2c1CS(=O)(=O)O
inactive: [1] 5.6% | [2] 6.05% | [3] 10.9% | [4] 4.35% | [5] 3.35% | [6] 10.4%

CC1(C)CC2(C)CC1CC2O (configuration not stated)
inactive: [1] 3.5% | [2] 9.6% | [3] -1.95% | [4] 14.8% | [5] 3.85% | [6] -25.4%

O=[N+]([O-])c1cccnc1Sc1ncccn1
inactive: [1] -7.25% | [2] -12.2% | [3] -10.2% | [4] -23.1% | [5] -25.6% | [6] -6.2%
